HT1080 IDH1KD tx – kills HT-1080 cells with IDH1 knockdown; HT-1080 IDH1 knockdown viability, ATP luminescence, 48 h; Potency, µM (top dose mostly 46.1 µM), inactives show at the highest dose activity, negative = toxicity, most hits filed as cytotoxic; 2% of 360,000 active;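 note: potency is the fitted concentration of half-maximal effect; 0% = DMSO wells and -100% = cell-free medium wells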
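Assay cells: HT-1080 with IDH1 knockdown, 750 per well, RPMI/5% FBS. Exposure: 48 h at 37 °C following 2 h pre-incubation. Read: CellTiter-Glo luminescence; fitted concentration-response, curve class assigned.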
IL-1B inflam inh – inflammasome signaling inhibition, IL-1 beta readout. THP-1 LPS/ATP IL-1B secretion, AlphaLISA, 16 h; active compounds read low. activity change, % at 57.5 µM. 4.7% of 360,000 active. AID 743279; in the data active = activity change below about -50%; inconclusive = mostly about -30% to -49%
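Secreted IL-1B measured by AlphaLISA bead assay after 16 h compound exposure of THP-1 cells; compounds (final up to 57.5 uM) added 1 h before LPS (250 ng/mL) and ATP (1.25 mM) stimulation; lower signal means less secretion.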
TDP1 cell noCPT – qHTS for Inhibitors of human tyrosyl-DNA phosphodiesterase 1 (TDP1): qHTS in cells in absence of CPT | DT40 Tdp1-/- hTDP1 cells, no CPT, ATP luminescence, 48 h | Potency, µM (top dose mostly 46.2 µM), for the others: at the top dose activity change, negative = growth inhibition, usual class: inhibitors | 15% of 420,000 active; note: potency is the fitted concentration of half-maximal effect; nearly all actives have a fitted effect of over 55% in size
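Stably hTDP1-transfected Tdp1-null chicken DT40 cells were treated with library compounds minus camptothecin and grown for at least 48 hr at 37 °C, after which cellular ATP was quantified by luminescence.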
ALOX12 inh – ALOX12 (human) lipoxygenase inhibition; P18054; 1.1% of 580,000 active; Potency, µM (highest dose often 108 µM), for inactives: at the highest dose activity change, negative = inhibition, hits mostly inhibitors; purified 12hLO, xylenol orange hydroperoxide absorbance; note: potency is the fitted concentration of half-maximal effect
Target sequence (P18054 whole entry, looked up): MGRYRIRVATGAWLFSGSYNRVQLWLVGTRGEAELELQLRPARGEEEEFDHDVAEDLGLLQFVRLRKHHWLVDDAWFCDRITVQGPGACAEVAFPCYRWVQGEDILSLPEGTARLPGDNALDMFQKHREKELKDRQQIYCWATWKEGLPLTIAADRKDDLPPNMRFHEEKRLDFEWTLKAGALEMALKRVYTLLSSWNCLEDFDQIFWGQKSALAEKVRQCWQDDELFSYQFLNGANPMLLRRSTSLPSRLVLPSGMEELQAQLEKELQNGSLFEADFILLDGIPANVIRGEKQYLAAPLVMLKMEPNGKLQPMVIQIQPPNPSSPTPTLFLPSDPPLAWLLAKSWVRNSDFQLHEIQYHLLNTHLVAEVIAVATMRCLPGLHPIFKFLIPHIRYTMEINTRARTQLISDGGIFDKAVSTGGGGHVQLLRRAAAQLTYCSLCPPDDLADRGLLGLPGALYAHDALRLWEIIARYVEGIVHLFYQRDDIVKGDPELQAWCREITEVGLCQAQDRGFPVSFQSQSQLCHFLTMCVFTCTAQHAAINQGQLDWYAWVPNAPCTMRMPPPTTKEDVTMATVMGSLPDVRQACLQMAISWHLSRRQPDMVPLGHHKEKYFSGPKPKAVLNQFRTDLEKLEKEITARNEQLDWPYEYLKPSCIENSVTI
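Purified human 12hLO at 150 nM in 25 mM Hepes, 0.01% Triton X-100, pH 7.0, preincubated 15 min at room temperature with compound. Reaction started with 40 uM arachidonic acid, 30 min at room temperature. Hydroperoxide measured by Fe-xylenol orange, 573/405 nm absorbance ratio.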
HT1080-NT tox – kills 2HG-producing HT-1080-NT fibrosarcoma cells. HT-1080-NT fibrosarcoma viability, CellTiter-Glo ATP luminescence, 48 h. Potency, µM (doses to about 46.1 µM), for inactives: at the highest dose activity, negative = less viability, actives largely listed as cytotoxic. 1.6% of 360,000 active. AID 686970;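 note: NT is the 2HG producing partner of a matched IDH1 knockdown line; potency is the fitted concentration of half-maximal effect; 0% = DMSO-treated cells and -100% = media-only wells without cells; nearly all actives have a fitted effect of over 55% in size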
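Toxicity toward the 2HG-producing NT line was scored as %Activity, normalised to DMSO and no-cell wells, from CellTiter-Glo luminescence after 48 hours' treatment.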
TDP1 cell CPT – growth inhibition of DT40 Tdp1-/-;hTDP1 cells with camptothecin (screen for TDP1 inhibitors); chicken DT40 Tdp1-/-;hTDP1 cells + 20 nM CPT, ATP luminescence, 48 h; Potency, µM (titrated, usually from 46.2 µM), without a hit: top-dose activity change, negative = growth inhibition, usual class: inhibitors; 12% of 420,000 active; AID 686979; note: potency is the fitted concentration of half-maximal effect; nearly all actives have a fitted effect of over 55% in size
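Chicken DT40 Tdp1-/- cells stably complemented with human TDP1 were seeded at 400 cells/well in medium containing 20 nM camptothecin, exposed to pin-transferred compounds, and grown at 37 °C for at least 48 hr. Viability was read as ATP luminescence.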
Numbers without * were called inactive; i = inactive; ? = inconclusive; . = not tested or not shown; ! = a repeat was not active; [ ] = another dose, or the depositor's remark. The sample as a whole holds a higher share of hits than the screen did. Unless noted, calls come from the whole dose curve; as a rule, active = well fitted curve in the direction sought with a large enough effect; inconclusive = small, poorly fitted or top-dose-only effect, or another doubt; inactive = no such curve, though single readings can be large; an effect the other way counts as inactive or inconclusive. Unless noted, % is set by controls: 0 for no effect and ±100 for the full control effect.

SMILES	HT1080 IDH1KD tx	IL-1B inflam inh	TDP1 cell noCPT	ALOX12 inh	HT1080-NT tox	TDP1 cell CPT
COc1ccc(C2=NN(C(=O)c3cccs3)C(c3ccc(OC)cc3)C2)cc1 (stereo not given)	5%	?	18µM*	?	5%	?
COc1cccc(NC(=S)NC2CC3CCCC(C2)N3CC(C)C)c1 (stereo not given)	1%	-16	16µM*	-9%	12%	?
Cc1cccc(-c2ocnc2C(=O)Nc2cccc(C)c2C)c1	.	.	.	-1%	.	.
CCOc1ccc(S(=O)(=O)NC(C)C(=O)NCc2cccnc2)cc1 (stereo not given)	-1%	11	0%	0%	-1%	-3%
COC(=O)[C@H]1CCCN1C(=O)[C@@H]1C[C@H](NC(=O)NC(C)C)CN1C(=O)CSC	.	.	.	11%[176 µM]	.	.
COc1ccc(-c2cc(C[C@H]3CNCC[C@H]3CC(=O)NCc3ccccc3OC)no2)cc1	.	.	.	-1%	.	.
CCCCNC(=O)CN(C(C)C)C1CC1	.	.	.	26%	.	.
Cc1cccc2c1NC(=O)C21N2CCCC2C(C(=O)c2ccc3ccccc3c2)C12C(=O)Nc1ccccc12 (stereo not given)	-4%	-18	26µM*	.	-10%	?
O=C(CSc1nc2ccccc2nc1Cc1ccccc1F)Nc1cccc(C(F)(F)F)c1	.	.	-20%	-22%	.	-7%
COc1ccc(OC)c(NC(=O)c2nc(SCc3ccccc3F)ncc2Cl)c1	.	.	14µM*!	-9%	.	10µM*!
COc1ccc2ccccc2c1CN1CCSCC1	12%	8	-4%	1.6µM*	3%	-6%
O=c1[nH]c2cc3c(cc2cc1CN(CCc1ccccc1)Cc1nnnn1CC1CCCO1)OCO3 (stereo not given)	-4%	-9	23µM*	-7%	1%[9.24 µM]	?
Cc1ccc(OCCCSc2nc(-c3ccc(C(C)(C)C)cc3)nc3cc(=O)[nH]n23)cc1C	.	.	26µM*	-1%	.	?
CCNc1c(NC(=O)Cc2ccc(OC)cc2)c(=O)oc2ccccc12	.	.	.	15%	.	.
CCN(CC)CCCC(C)Nc1nccc2cccc(Cl)c12 (stereo not given)	-25%	-7	?	?	-30%	?
COCCn1c(=O)cnc2cnc(Nc3cccc(OC)c3)nc21	.	.	?	?	.	9.2µM*
O=C1NCCOC(=O)[C@H](Cc2ccc(F)cc2)C/C=C\C[C@@H]1CC(=O)N(CCO)Cc1ccccc1	12%	5	12µM*	?	3%	13µM*
O=c1cc(N2CCOCC2)oc2c(-c3cccnc3)nccc12	.	.	.	33%[176 µM]	.	.
C=CC#CC1(O)CC(C)[N+](C)(C)CC1C (stereo not given)	-15%	-22	?	35µM*	0%	?
C[C@H](NC(=O)c1ccc(Cl)cc1)C(=O)OCn1nnc2ccccc2c1=O	-4%	3	-24%	160%	-3%	?
COc1ccccc1-c1ccc2ncn(-c3ccc(F)cc3F)c(=O)c2n1	.	.	.	-23%[176 µM]	.	.
CSc1ccc(C(=O)C2CCCN(C(=O)c3ccc4c(c3)no[n+]4[O-])C2)cc1 (stereo not given)	-7%	-67*	13µM*	-4%	26%	?
CNc1nnc(-c2cc3cc(Cl)ccc3oc2=O)s1	1%	-7	1%	238%	12%	-21%
COc1cc(F)ccc1-c1csc(C(O)c2ccc(F)cc2)n1 (stereo not given)	?	-6	?	?	-2%	23µM*
CSCC(=O)N1CCC(C2CCNC2)CC1 (stereo not given)	.	.	.	25%	.	.
SMILES	HT1080 IDH1KD tx	IL-1B inflam inh	TDP1 cell noCPT	ALOX12 inh	HT1080-NT tox	TDP1 cell CPT
CCOCCn1nc(C)cc1C(=O)N[C@H](c1ccccn1)C1CC(O)C1 (stereo not given in full)	.	.	.	73%	.	.
O=C(c1ccncc1)N1CCC(n2cc(-c3nc(-c4ccccc4)no3)nn2)CC1	.	.	.	41%	.	.
CCOc1ccc(S(=O)(=O)N2CCN(C(=O)Cc3ccc(S(=O)(=O)N4CCOCC4)s3)CC2)cc1	0%	-13	23µM*	-1%	-8%	?
CCc1nc2c(OCc3ccccc3)cccn2c1N(C)C(C)=O	28%	1	-2%	1%	?	-2%
Cc1cccc2c(=O)c(-c3ccc4c(c3)OCO4)c(NC(=O)c3ccc(F)cc3)oc12	.	.	.	-5%	.	.
O=C(N/N=C/c1cccnc1)c1cc(-c2ccccc2Cl)nc2ccccc12	5%	i	4.6µM*	99%	-5%	?
Cc1ccc2c(c1)N(C(=O)CCC(=O)NCCCN1CCN(C)CC1)CCO2	-2%	12	-26%	-10%	-1%	0%
C[C@]12CCC(=O)C=C1CC[C@@H]1[C@@H]2[C@@H](O)C[C@@]2(C)[C@H]1CC[C@]2(O)C(=O)COP(=O)(O)O	.	.	?	.	.	-23%
COc1ccc(N2CCN(C(=O)c3c(C)oc4ncnc(N5CCCCC5)c34)CC2)cc1	.	.	15µM*	?	.	?
CC1CCc2c(sc3nnn(Cc4ccccc4Cl)c(=O)c23)C1 (stereo not given)	.	.	21µM*	-21%	.	?
Nc1c(C(=O)N/N=C/c2ccc(OCc3ccccc3)cc2)cnn1-c1ccccc1	1%	-7	12µM*	0%	-25%	16µM*
O=C(c1cc(C2CC2)nn1-c1ccccc1)N1CCN(S(=O)(=O)c2ccccc2)CC1	-11%	-14	16µM*	-25%	-2%	?
COc1ccccc1N1CCN(C(=O)CSc2nc3ccccc3nc2Cc2ccc(C)cc2)CC1	.	.	?	-21%	.	16µM*
COC(=O)[C@H](CC(C)C)N(Cc1cn(Cc2ccc(C)cc2)nn1)S(=O)(=O)c1ccccc1Br	.	.	.	8.9µM*	.	.
CCN1CCn2c3c(c4cc(Cl)ccc42)CCCC31 (stereo not given)	?	-10	?	?	-29%	?
COc1cc(/C=C2\SC(=O)N(CC(=O)Nc3ccccc3F)C2=O)cc(Cl)c1O	?	31	13µM*	-27%	?	18µM*
Cc1ccccc1Nc1cc(C)c2c(O)cccc2n1	-6%	-87*	?	-4%	-18%	?
COc1ccc(NS(=O)(=O)c2cc([N+](=O)[O-])ccc2N/N=C\c2c(C)[nH]c3ccccc23)cc1	-4%	-1	?	9%	-3%	16µM*
COc1ccccc1Oc1cn[nH]c1-c1ccc(O)cc1O	-9%	17	21µM*	-18%	-12%	-25%
COc1ccc(NC(=S)NC2CC3CCCC(C2)N3C2CC2)cc1 (stereo not given)	1%	-11	-29%	2%	-2%	?
Cc1coc2cc3oc(=O)c(CC(=O)NCCc4ccccc4)c(C)c3cc12	.	.	?	-9%	.	?
CCSc1nnc2c(n1)[nH]c1c(C)cccc12	?	-30	13µM*	-6%	?	13µM*
CCOc1ccc(Nc2nc(Cc3nnc(SCC(=O)NCc4ccco4)n3CC)cs2)cc1	-5%	19	13µM*	4%	-5%	13µM*
